An excerpt weighted towards active compounds, which were near 3.8% of everything screened.
CR mimetic SO = caloric restriction mimetics inhibiting age-related superoxide in yeast | 330,000 tested, 0.18% active | AID 2690 | S. cerevisiae aged cells, superoxide DHE fluorescence; stronger effect = lower value | superoxide response (% of plate mean), % at 10 µM;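 active means superoxide response under a set limit, about three screen SD below normal, cut at about 65% in these data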;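 further: yeast aged for seven days with compound at 30 °C before DHE staining; 100% = average MFI of all compound-treated wells on the plate with controls excluded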
H9c2 protect = myocardial damage modulation in H9c2 cells; H9c2 cardiomyocytes, H2O2 injury protection, ATPLite, 2 h; protection from H2O2 cell death, % at 20 µM; 360,000 tested, 0.63% active;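 active means compounds giving at least 50% protection of heart cells from peroxide-induced death in the single-dose screen, raw or plate-pattern-corrected value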;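 further: 0% = DMSO wells with peroxide and 100% = DMSO wells without peroxide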
MPTP block = blocks calcium-induced mitochondrial swelling | inhibition, % at 10 µM | AID 602449 | 360,000 tested, 1.4% active | isolated mouse mitochondria, Ca2+ swelling absorbance, 30 min;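 active means inhibition of 50% or more, scaled per plate between neutral and stimulator controls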;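 further: 0% = DMSO wells given calcium and 100% = 1 mM EGTA wells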
aDG glyco up = increases alpha dystroglycan glycosylation; Pro5-aDG cells, alpha-DG glycosylation AlphaScreen (IIH6); 0% Pro5, 100% B10-LARGE cell signal; 360,000 tested, 0.22% active; AID 624168; activation, % at 10 µM;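 active means activation of at least 8% versus controls, or a plate z-score of at least 8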;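 further: Pro5 are CHO cells carrying HIG-tagged alpha-DG that lacks glycosylation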
FAS-TE inh = inhibitors of human fatty acid synthase thioesterase domain | P49327 | recombinant FAS-TE, OMFH fluorogenic substrate, fluorescence endpoint | inhibition, % at 15 µM | 360,000 tested, 0.67% active;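 active means compounds whose normalised, plate-corrected inhibition of enzyme fluorescence in the single-dose primary screen is 50% or more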;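 further: 0% = DMSO with enzyme and 100% = substrate without enzyme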
Mot1-301 SUMO = inhibitors of SUMOylation pathway: yeast Mot1-301 growth rescue; S. cerevisiae Mot1-301 growth rescue, ATP luminescence, 38.5C; percent above DMSO median, 100 means doubled; growth rescue, % at 18.8 µM; 320,000 tested, 1% active; AID 2716;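 active means every valid replicate shows activation above 250% relative to neutral control wells; inactive means the rest, any valid replicate at or below 250%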;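 further: OY570 slx delta 5 strain wells were the positive control but not used for scaling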
Rh123 counter = Rhodamine 123 counter-screen of mitochondrial pore hits; 5,000 tested, 78% active; shares compounds with MPTP block; isolated mitochondria, membrane potential, Rhodamine 123 fluorescence; inhibition, % at 10 µM; in the data active means inhibition above about 22%;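 further: 0% = DMSO vehicle and 100% = positive control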
MPTP abs DR = MPTP inhibition, dose response swelling confirmation. shares compounds with MPTP block. isolated mitochondria swelling, absorbance. IC50, µM. 780 tested, 58% active. AID 651561; in the data active means IC50 below about 20 µM
MPTP cs DR = MPTP inhibitor counter-screen activity, dose response; shares compounds with MPTP block; isolated mitochondria counterscreen, fluorescence read-out; IC50, µM; 780 tested, 49% active; in the data active means IC50 below about 80 µM
Starred values were filed as active, the others as inactive; i = inactive; . = no result shown.

SMILES | CR mimetic SO | H9c2 protect | MPTP block | aDG glyco up | FAS-TE inh | Mot1-301 SUMO | Rh123 counter | others
N#CC1=C(N)SC(N)=C(C#N)C1Cc1ccccc1 | 106.2 | -1.0 | 76.6* | -0.3 | -73.3 | -14.9 | 72.9*
CCOC(=O)[C@H]1[C@H]2COc3ccccc3[C@@H]2N2C(=O)c3cc(OC)ccc3NC(=O)[C@@]12C | . | 11.7 | 0.4 | -0.1 | -5.8 | 0.2 | .
CCCS(=O)(=O)NC(=O)C1(C)CCN(C(=O)c2cccc(C)c2C)C1 (stereo not given) | . | 5.5 | -3.0 | -0.2 | -4.1 | . | .
S=C(Nc1ccccc1)Nc1ccc(OCc2ccc(Cl)cc2Cl)cc1 | 119.7 | -6.0 | 84.8* | -0.2 | 5.6 | 9.1 | 88.7*
O=C1CCCN1CCC1CCN(C2CC(=O)N(Cc3ccc(N4CCCC4=O)cc3)C2=O)CC1 (stereo not given) | 103.1 | -7.7 | -0.7 | -0.3 | -10.0 | 62.8 | .
CC1(C)OC(=O)C2=C(C[C@@H](C3CCCCC3)O[C@H]2c2ccc(Cl)cc2)O1 | . | -5.0 | 1.3 | -0.1 | 27.1 | . | .
CC1(C(=O)Nc2ccc3c(c2)OCO3)CCN1C(=O)C1CCCCC1 (stereo not given) | . | 1.9 | -0.2 | 0.1 | 1.7 | . | .
O=C(O)CCCNS(=O)(=O)Cc1ccccc1 | 98.2 | 0.0 | 1.0 | 0.1 | 1.3 | 4.4 | .
CCCCCCc1cc2cc(S(=O)(=O)c3ccc(Cl)cc3)c(=O)oc2cc1O | 94.5 | -9.2 | 100.8* | 0.1 | 1.7 | -20.8 | 94.4*
CC1=NN(c2ccccc2)C(=O)/C1=C/c1ccc(Cl)cc1 | 100.2 | -5.7 | 97.8* | 0.2 | 2.2 | 6.9 | 83.7*
COc1cccc(CNCCc2c[nH]c3ccccc23)c1OCc1ccc(F)cc1 | 110.2 | -31.8 | 31.8 | 3.0 | -13.7 | 0.5 | .
CCC(C)c1ccc(O)c(NC(=O)c2cncc(Br)c2)c1 (stereo not given) | 101.3 | -19.4 | 77.4* | 0.2 | 10.1 | -7.9 | 63.7*
Cc1cccc(NC(=O)Nc2ccc(Oc3c(F)c(F)c(F)c(F)c3F)cc2)c1 | 98.4 | -3.6 | 88.3* | 0.2 | -1.3 | 11.4 | 59.9*
C/C(=N\N=C(N)N)c1cccc(Cl)c1 | 102.4 | -0.8 | 55.2* | 0.2 | -6.7 | 2.9 | 6.5 | MPTP abs DR=15.6*;MPTP cs DR=67.8*
COc1ccc(OCC(O)CNC(C)c2ccccc2)cc1 (stereo not given) | 82.6 | 1.8 | 0.0 | 0.1 | -2.0 | -9.0 | .
CCN(CCC(=O)Nc1ccc(Br)c(C)c1)Cc1ccccc1 | 83.2 | -0.2 | 79.9* | 1.2 | 6.6 | 42.6 | 5.4 | MPTP abs DR=i;MPTP cs DR=27.6*
Cc1ccc(C(=O)OCc2nc3ccsc3c(=O)[nH]2)o1 | 107.8 | 8.7 | -1.1 | -0.2 | -3.4 | 15.2 | .
N/C(=N\N=C/c1ccc(Br)cc1)N/N=C\c1ccc(Br)cc1 | 98.5 | -16.7 | 58.7* | 0.1 | -28.5 | -51.0 | -6.2 | MPTP abs DR=i;MPTP cs DR=37.4*
O=C1C=C(c2cccc(CO)c2)C[C@@H](c2ccc(Cl)cc2)C1 | 97.3 | -5.8 | -1.6 | 0.2 | 8.4 | 68.1 | .
CCOC(=O)c1ccc(NC(=O)CCc2nc(-c3ccc(Cl)cc3)no2)cc1 | 98.7 | -25.4 | 97.3* | 0.6 | 22.2 | -0.4 | 81.0*
O=C(NCCc1ccc(F)cc1)C(=O)NCC1CCCN1S(=O)(=O)c1cccs1 (stereo not given) | 101.7 | 6.9 | -0.1 | 1.6 | -1.0 | 48.1 | .
CCc1ccc(N2CCN(C(=O)c3ccc(OC)c(OC)c3)CC2)cc1 | 86.3 | -9.0 | -2.0 | 0.0 | -0.3 | 24.6 | .
Cc1sc2ncnc(NCC3(N4CCOCC4)CCCCC3)c2c1C | 95.7 | 4.4 | -1.6 | 0.1 | 48.3 | -6.0 | .
CC(C)Sc1nc2ccccc2n1CC(=O)NCc1ccc2c(c1)OCO2 | 82.6 | 9.1 | -1.3 | -0.1 | 2.8 | 0.1 | .
O=C(Cc1n[nH]c(=O)c2ccccc12)OCC(=O)N(Cc1ccccc1)Cc1ccccc1 | 86.9 | 46.3 | 0.8 | 0.1 | 8.0 | -9.7 | .
SMILES | CR mimetic SO | H9c2 protect | MPTP block | aDG glyco up | FAS-TE inh | Mot1-301 SUMO | Rh123 counter | others
CCOC(=O)[C@]12CCC=C1N(Cc1cccc3ccccc13)C(=O)[C@H](CC(=O)NCC13CC4CC(CC(C4)C1)C3)C2 | . | . | -1.1 | 0.0 | 15.2 | . | .
Cc1nc(N2CCC(C)CC2)c2c(C)c(C(=O)Nc3cccc(C(F)(F)F)c3)sc2n1 | 88.8 | -17.7 | 84.0* | 0.7 | 30.9 | -10.8 | 16.8 | MPTP abs DR=i;MPTP cs DR=7.7*
O=C(Nc1ccc2oc(-c3ccccc3F)nc2c1)c1cncc(Br)c1 | 101.5 | 1.2 | 0.7 | 0.1 | -13.1 | 50.9 | .
Cc1cc(Cl)c(OCCCCN2CCOCC2)c(Br)c1 | 102.8 | -2.6 | -1.6 | 0.2 | -7.9 | 147.3 | .
N#CC(C#N)=C(Nc1ccc(F)cc1)SCc1cccc(Br)c1 | 97.2 | -17.2 | 91.0* | 0.2 | 48.2 | -18.0 | 88.8*
O=C(CSc1ccccn1)Nc1nonc1[N+](=O)[O-] | 93.5 | -10.3 | 0.6 | 4.2 | 5.2 | . | .
CCc1ccc(Nc2n[n+](-c3ccccc3)c(-c3ccc(N(CC)CC)cc3)s2)cc1 | 97.7 | -10.8 | 95.5* | 0.3 | -127.2 | 14.2 | 113.6*
NC(=O)c1ncn([C@@H]2O[C@H](CNCc3cnc(N4CCOCC4)nc3)[C@@H](O)[C@H]2O)n1 | . | -5.5 | 0.1 | -0.1 | -11.6 | . | .
N#CCC(=O)NCCCOC(=O)Nc1ccc(Cl)c(Cl)c1 | 76.2 | -12.6 | 79.3* | 0.2 | 2.6 | -5.9 | 85.8*
O=C(Nc1ccc(Cl)cc1)C1=Cc2cc(Cl)ccc2OC1 | 104.6 | -34.0 | 98.9* | 0.0 | 28.9 | -9.0 | 112.9*
CC(C)n1c(-c2ccc(C(C)(C)C)cc2)n[nH]c1=S | 82.0 | -14.9 | 68.0* | 0.3 | 1.7 | -5.7 | 67.0*
O=C(COC(=O)C1CC2C=CC1C2)Nc1cccc(S(=O)(=O)N2CCCCC2)c1 (stereo not given) | 104.0 | -9.7 | 58.8* | 0.0 | 14.2 | 12.2 | 37.5*
CC1=NN(c2ccccc2)C(=O)/C1=C/c1c(O)n(-c2ccc(F)cc2)[nH]c1=O | 88.1 | 1.3 | 61.4* | -0.3 | 0.9 | -5.8 | 12.7
O=c1cc(CN2CCOCC2)c2cc(Cl)ccc2o1 | 100.8 | 0.8 | 0.5 | 0.2 | -5.3 | -7.4 | .
c1ccc2c(CCNc3ncnc4nc[nH]c34)cccc2c1 | 97.3 | 5.6 | 64.0* | 1.0 | -45.0 | . | 32.9*

From PubChem
